The text below walks through data of article PMC4336329 (PLoS ONE, 2015).

In all, about 310,000 compounds went through this assay and about 14,000 (4.5%) showed an effect of 50% or more. The effect is printed as a negative number. The sample as a whole holds a higher share of strong results than the screen did.
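Note: peak tail current of the secondary pulse compared with the same well before compound.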

The target of the test is human ether-à-go-go-related gene (hERG) potassium channel (human, UniProt Q12809). Put plainly: primary screen, population patch clamp on CHO cells stably expressing hERG; higher = less effect of the substance.
Sequence of human ether-à-go-go-related gene (hERG) potassium channel (Q12809 whole entry, looked up): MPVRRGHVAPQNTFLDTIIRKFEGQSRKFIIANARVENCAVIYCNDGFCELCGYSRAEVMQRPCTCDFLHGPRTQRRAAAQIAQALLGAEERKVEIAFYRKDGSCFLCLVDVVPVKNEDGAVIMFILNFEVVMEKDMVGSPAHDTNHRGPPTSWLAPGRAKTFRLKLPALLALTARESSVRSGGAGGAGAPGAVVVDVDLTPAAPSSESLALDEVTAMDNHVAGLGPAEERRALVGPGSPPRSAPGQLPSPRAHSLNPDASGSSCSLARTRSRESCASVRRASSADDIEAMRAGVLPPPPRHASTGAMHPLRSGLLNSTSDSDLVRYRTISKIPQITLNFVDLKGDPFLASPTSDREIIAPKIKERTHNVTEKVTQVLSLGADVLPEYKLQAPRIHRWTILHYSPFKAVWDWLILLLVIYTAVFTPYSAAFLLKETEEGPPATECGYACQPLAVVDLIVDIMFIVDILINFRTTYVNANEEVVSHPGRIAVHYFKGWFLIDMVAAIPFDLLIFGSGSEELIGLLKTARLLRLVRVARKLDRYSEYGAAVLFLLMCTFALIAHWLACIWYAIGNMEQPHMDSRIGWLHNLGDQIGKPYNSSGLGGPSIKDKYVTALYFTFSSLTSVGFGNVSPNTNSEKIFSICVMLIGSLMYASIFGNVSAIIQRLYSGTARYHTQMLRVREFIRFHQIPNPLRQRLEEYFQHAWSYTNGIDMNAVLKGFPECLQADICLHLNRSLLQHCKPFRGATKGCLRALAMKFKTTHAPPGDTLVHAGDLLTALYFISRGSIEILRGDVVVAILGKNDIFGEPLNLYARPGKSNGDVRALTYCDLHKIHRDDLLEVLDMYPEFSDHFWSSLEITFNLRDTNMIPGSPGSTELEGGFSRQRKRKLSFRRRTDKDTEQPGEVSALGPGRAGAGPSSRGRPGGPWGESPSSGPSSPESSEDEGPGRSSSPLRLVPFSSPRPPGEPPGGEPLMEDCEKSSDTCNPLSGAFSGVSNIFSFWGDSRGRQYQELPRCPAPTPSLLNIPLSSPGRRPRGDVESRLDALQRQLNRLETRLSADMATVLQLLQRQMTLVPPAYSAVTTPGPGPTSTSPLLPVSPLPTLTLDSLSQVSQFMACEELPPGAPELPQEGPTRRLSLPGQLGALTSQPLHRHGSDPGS
In the case of `O=C(O)C(=O)O.O=C(c1cccs1)N1CCN(Cc2cccc([N+](=O)[O-])c2)CC1`, the “hERG current change (%, negative = inhibition) at 10uM” value was -33.1%.
Regarding `CC(C)CC(=O)Nc1nnc(S(=O)(=O)N2CCCCCC2)s1`, the “hERG current change (%, negative = inhibition) at 10uM” value was -15%.
With `Cc1ccc(Nc2nc(N)c([N+](=O)[O-])c(N3CCOCC3)n2)cc1C` the figure was -13.9%.
As for `Cc1nc2ccccn2c1C(=O)Nc1ccc(Cl)cc1`, the figure is 1.65%; as for `CSCCC(NC(=O)COc1ccccc1)C(=O)N(C)Cc1ccc(F)cc1` (centres unmarked), -50.3%; as for `CCN(CC1CCCO1)C(=O)c1cc(COc2ccc(F)cc2F)on1` (centres unmarked), -14.8%.
On to `COC(=O)C1Sc2[nH]c(=O)sc2C(c2ccc(Cl)cc2)C1C(=O)OC` (centres unmarked), for which the “hERG current change (%, negative = inhibition) at 10uM” value is -67%.
With `O=C(COC(=O)c1ccc(F)cc1)Nc1cc(S(=O)(=O)N2CCOCC2)ccc1N1CCCC1` the figure was -28.2%; with `CN1CCN(S(=O)(=O)c2ccc3c(c2)NC(=O)CS3)CC1`, 13.3%.
As for `O=c1[nH]c(=O)n(Cc2ccccc2)c(O)c1C=NCCCn1ccnc1`, the figure is 1.23%; as for `COc1ccc(C)cc1S(=O)(=O)N(CC(=O)N1CCOCC1)c1cc(C)cc(C)c1`, -77.4%.
In the case of `O=C(CSc1nn(-c2ccc(F)cc2)c(=S)s1)N1CCN(C(=O)c2ccco2)CC1`, the “hERG current change (%, negative = inhibition) at 10uM” value was -75%.
Take `COC(=O)C1=C(c2ccc(OC)c(OC)c2)C[C@@H]2CC[C@H]1N2C(=O)NCCO`: the “hERG current change (%, negative = inhibition) at 10uM” value is 15.5%.
As for `O=C(/C=C/c1ccc(Cl)cc1)Nc1ccccc1N1CCOCC1`, the figure is 2.84%.
With `Cn1c(C(=O)N2CCC(C(=O)N3CCOCC3)CC2)cc2sccc21`, the “hERG current change (%, negative = inhibition) at 10uM” value is listed as 7.59%.
Take `Cl.OC1(c2ccc3ccccc3c2)CCN(Cc2ccccc2)C1` (centres unmarked): the “hERG current change (%, negative = inhibition) at 10uM” value is -57.1%.
As for `CCOC(=O)c1nn(-c2ccc(F)cc2)c2c1CC/C2=C/c1ccccc1`, the figure is 8.7%.
With `COc1cc(=O)n(C)c2ccccc12`, the “hERG current change (%, negative = inhibition) at 10uM” value is listed as -4.88%.
With `C/C=C/c1ccc(OCC(=O)Nc2cc(OC)c(OC)c(OC)c2)c(OC)c1` the figure was -3.16%.
With `N#Cc1c(N)n[nH]c1Cc1cccc2ccccc12` the figure was 12.3%.
With `CCC1CCCCN1S(=O)(=O)c1ccc(C(=O)N(CCCN(C)C)c2nc3cc4c(cc3s2)OCO4)cc1.Cl` (centres unmarked) the figure was -56%; with `COc1cc(C(CCN2CCCC2)c2c(OC)cc(OC)c3c(-c4ccccc4)cc(=O)oc23)cc(OC)c1OC` (centres unmarked), -70.8%.
Take `CCN(CC)CCNC(=O)Cn1cnc2sc(C)c(S(=O)(=O)N3CC(C)CC(C)C3)c2c1=O` (centres unmarked): the “hERG current change (%, negative = inhibition) at 10uM” value came out at 24.8%.
As for `COc1ccc(Cl)cc1N(CC(=O)N1CCN(Cc2ccccc2)CC1)S(C)(=O)=O`, the figure is -7.28%; as for `COc1cc(NC(=O)CSCc2ccc(Cl)cc2)c(C(=O)O)cc1OC`, 13.6%; as for `CCc1nc(C)c(C(=O)N2CCCC(C(=O)Nc3cccc(-c4cccc(C)c4)c3)C2)o1` (centres unmarked), -42.5%.
With `Cc1cccc(OC(=O)c2sc3ncn(C)c(=O)c3c2C)c1`, the “hERG current change (%, negative = inhibition) at 10uM” value was 3.54%.
With `CCCN(CCC)C(=O)c1oc2ccccc2c1NC(=O)Cc1cccc(OC)c1` the figure was 4.67%; with `Cc1ccc(C(=O)N2CCN(S(=O)(=O)c3ccc(C)cc3)CC2)cc1`, -20.1%.
As for `CCN(CC)CCCNC(=O)Cn1cnc2ccc(S(=O)(=O)N3CCC(C)CC3)cc2c1=O`, the figure is -0.31%; as for `Cl.O=C(NC(=S)NC1CCN(Cc2ccccc2)CC1)c1ccc(F)cc1`, -72.3%.
As for `CCN(CC)c1cc(C)c2cc(NC(=O)c3ccccc3F)ccc2n1`, the figure is -81.3%; as for `Cc1cc(C)c(C#N)c(Nc2ccccc2C)n1`, 12.4%.
Regarding `CCOC(=O)c1cccc(COC(=O)c2cccc(-c3nnc(-c4ccccc4)o3)c2)c1`, the “hERG current change (%, negative = inhibition) at 10uM” value is on record as -2.94%.
`CCC(C)(C)n1nnnc1C(c1cc2ccc(C)cc2[nH]c1=O)N(Cc1cccnc1)Cc1ccco1` (centres unmarked): the “hERG current change (%, negative = inhibition) at 10uM” value is given as -60.6%.
With `CNC(=O)c1ccc(N(Cc2ccccc2C)S(C)(=O)=O)cc1` the figure was -6%; with `CC(=O)Nc1ccc(S(=O)(=O)N2CCN(c3nnnn3-c3ccccc3)CC2)cc1`, 13.1%; with `CCOc1cc(-c2nc3c(C)cccn3c2NCC2CCCO2)ccc1O.CNC.Cl` (centres unmarked), -43.9%.
Regarding `Cc1ccccc1C(=O)Nc1nnc(CC(=O)N/N=C/c2cn(Cc3ccccc3)c3ccccc23)s1`, the “hERG current change (%, negative = inhibition) at 10uM” value is 12.6%.
As for `CN(CC(=O)Nc1ccc(OC(F)(F)F)cc1)C(=O)C1CCC1`, the figure is -1.21%; as for `CC1C(c2ccccc2)C(C#N)(C#N)C2(C#N)C(=O)NC1(N)C2C` (centres unmarked), -3.25%.
With `Fc1ccc(-[n+]2nc(Nc3ccccc3)sc2-c2ccc(OCc3ccccc3)cc2)cc1.[Cl-]` the figure was -20.5%; with `CCc1n[nH]c(=S)n1/N=C/c1c(C)nn(-c2ccccc2)c1Cl`, 21.4%.
As for `COc1ccccc1C(CC(=O)Nc1ccc(C)c(C)c1)c1ccc(OC(C)C)cc1` (centres unmarked), the “hERG current change (%, negative = inhibition) at 10uM” value is 10.2%.
As for `Cn1c(=O)c(=O)n(C)c2cc(N3CCCC3)c(NS(=O)(=O)c3ccc(F)cc3)cc21`, the figure is -16.2%.
With `N#C/C(=C/c1cccc(O)c1)C(=O)NCc1ccc(Cl)cc1` the figure was 31%; with `CC(C)(C)c1ccc(C(=O)N2CCC(=O)N(C(CO)Cc3ccccc3)CC2)cc1` (centres unmarked), -16.7%; with `Fc1ccc(CNCCc2ccc3c(c2)OCO3)cc1`, -3.52%.
With `Cc1ccc(OCC(O)CN2CCN(c3ccc(C)cc3)CC2)cc1` (centres unmarked) the figure was -28%; with `COc1cccc(CCc2nnc(CCC(=O)NCCc3cccc(C)n3)o2)c1`, 24.7%.
In the case of `CSc1ccc(NC(=O)NCc2ccccc2)cc1`, the “hERG current change (%, negative = inhibition) at 10uM” value was 19%.
With `CSc1nc(NCc2ccccc2)c2c3c(sc2n1)CN(C)CC3` the figure was -78%.
As for `Cc1ccn2c(CNCC3OCCc4ccccc43)c(C(=O)N3CCCCCC3)nc2c1` (centres unmarked), the figure is -62.9%; as for `CS(=O)(=O)Nc1ccc(C(=O)Nc2ccc(S(=O)(=O)N3CCCC3)cc2)cc1`, -13.7%; as for `CSc1nc(-c2ccccc2)c(C#N)c(=O)[nH]1`, -5.88%.
With `CCOc1ccc(NC(=S)NCCCN2CCOCC2)cc1` the figure was 10.7%; with `Cc1ccc(S(=O)(=O)/C(C#N)=C/c2c(N3CCN(Cc4ccccc4)CC3)nc3ccccn3c2=O)cc1`, 5.58%; with `Cc1ccc2c(CC(=O)NCCc3ccc(S(N)(=O)=O)cc3)coc2c1`, -2.43%.
On to `COc1ccc(C(=O)NC(=S)N2CCN(c3ccccc3OC)CC2)cc1`, for which the “hERG current change (%, negative = inhibition) at 10uM” value is -21.6%.
